Test results taken from the supplement of paper PMC13380429.

Test system: Vero E6 infected with SARS-CoV-2
Experiment: inhibition of SARS-CoV-2 cytopathic effect; higher = more antiviral protection, active = above 15
Details: 48 h

Measured: inhibition of SARS-CoV-2 cytopathic effect

C[C@@H]1CC[C@@]2(NC1)O[C@H]1C[C@H]3[C@@H]4CC=C5C[C@@H](O[C@@H]6O[C@H](CO)[C@@H](O[C@@H]7O[C@@H](C)[C@H](O)[C@@H](O)[C@H]7O)[C@H](O)[C@H]6O[C@@H]6O[C@@H](C)[C@H](O)[C@@H](O)[C@H]6O)CC[C@]5(C)[C@H]4CC[C@]3(C)[C@H]1[C@@H]2C [solamargine]
inactive: 1 nM -1.13% | 8.33 nM -0.16% | 100 nM 0.07% | 833.33 nM -3.82% | 10000 nM -15.1%

Cc1ncc(OC[C@@]2(c3cccc(F)c3)C[C@H]2C(=O)Nc2ccc(F)cn2)c(C)n1 [lemborexant]
inactive: 1 nM -1.6% | 8.33 nM -1.02% | 100 nM -1.75% | 833.33 nM -4.61% | 10000 nM -1.06%

NC(N)=Nc1nc(CSCC/C(N)=N/S(N)(=O)=O)cs1 [famotidine]
inactive: 1 nM -4.18% | 8.33 nM -3.04% | 100 nM 2.88% | 833.33 nM 4.59% | 10000 nM -0.5%

C[C@H]1[C@H](OC(=O)CCC(=O)O)O[C@@H]2O[C@@]3(C)CC[C@H]4[C@H](C)CC[C@@H]1[C@@]24OO3 [artesunate]
inactive: 1 nM -1.31% | 8.33 nM -0.87% | 100 nM 1.57% | 833.33 nM -1.37% | 10000 nM -11.7%

Cn1ccc2cc3c(cc21)CCN3C(=O)Nc1cccnc1
inactive: 1 nM 1.1% | 8.33 nM 0.1% | 100 nM 1.8% | 833.33 nM 0.79% | 10000 nM 2.05%

Cc1cnc(C(=O)NCCc2ccc(S(=O)(=O)NC(=O)NC3CCCCC3)cc2)cn1 [glipizide]
inactive: 1 nM -3.14% | 8.33 nM -1.53% | 100 nM -0.68% | 833.33 nM -1.78% | 10000 nM 0.54%

Cc1ccc(Nc2c(F)cccc2Cl)c(CC(=O)O)c1 [lumiracoxib]
inactive: 1 nM -0.15% | 8.33 nM -0.84% | 100 nM -0.33% | 833.33 nM 0.6% | 10000 nM -0.38%

N=C(C[C@@H](O)COc1ccccc1-c1ccccc1)N1CCCCC1
inactive: 1 nM -5.21% | 8.33 nM -4.99% | 100 nM 0.04% | 833.33 nM -2.13% | 10000 nM -2.77%

CN(C)CC/C=C1/c2ccccc2Sc2ccc(Cl)cc21 [chlorprothixene]
inactive: 1 nM 5.54% | 8.33 nM 3.98% | 100 nM -4.95% | 833.33 nM -3.59% | 10000 nM -1.82%

CC(=O)O[C@]1(C(C)=O)CC[C@H]2[C@@H]3CCC4=CC(=O)CCC4=C3[C@@H](c3ccc(N(C)C)cc3)C[C@@]21C [Ulipristal acetate]
inactive: 1 nM 4.79% | 8.33 nM 2.62% | 100 nM 1.8% | 833.33 nM 7.36% | 10000 nM 12.9%

Cc1cc(C)c(NC(=O)C2CC3CCC2C3)c(C)c1 (stereo not given)
inactive: 1 nM -1.62% | 8.33 nM -1.21% | 100 nM -3.03% | 833.33 nM -0.39% | 10000 nM 2.61%

c1ccc2c(-c3cnn4cc(-c5ccc(N6CCNCC6)cc5)cnc34)ccnc2c1
inactive: 1 nM 1.9% | 8.33 nM 4.28% | 100 nM 1.29% | 833.33 nM -6.31% | 10000 nM -26.3%

OC[C@@H](O)[C@@H](O)CO [erythritol]
inactive: 1 nM -0.84% | 8.33 nM -2.36% | 100 nM -2.74% | 833.33 nM 0.56% | 10000 nM 0.5%

CC(=O)N1CCN(CCOc2ccc(C3CCN(C4=Nn5c(nnc5C(F)(F)F)CC4)CC3)cc2)CC1
inactive: 1 nM 0.09% | 8.33 nM 1.43% | 100 nM 0.26% | 833.33 nM 1.65% | 10000 nM 1.88%

NC(=O)NCCC[C@H](N)C(=O)O [L-citrulline]
inactive: 1 nM 0.06% | 8.33 nM -1.99% | 100 nM 1.8% | 833.33 nM 2.58% | 10000 nM 1.61%

OC(CNCC(O)C1CCc2cc(F)ccc2O1)C1CCc2cc(F)ccc2O1 (stereo not given) [nebivolol]
inactive: 1 nM -8.56% | 8.33 nM -2.57% | 100 nM -0.54% | 833.33 nM -2.81% | 10000 nM -3.97%

O=C(NNC(=O)c1ccc(CNS(=O)(=O)c2ccc(F)c(Cl)c2)cc1)c1ccccc1
inactive: 1 nM -1.42% | 8.33 nM -1.3% | 100 nM 3.13% | 833.33 nM 0.57% | 10000 nM -0.76%

C=CC(C)(C)c1cc(/C=C/C(=O)c2ccc(O)cc2)c(OC)cc1O [licochalcone-A]
inactive: 1 nM -0.14% | 8.33 nM 0.43% | 100 nM -0.55% | 833.33 nM -9.62% | 10000 nM 8.6%
